Relative viability data for five compounds are collected here from the supplement of paper PMC6279402.

Counter-ions that a name gives are not always drawn. ± gives the standard deviation of the averaged measurements.

The assay has as its system A549. Briefly: relative viability (normalised to negative control = 1, bortezomib = 0) (fraction); higher = less cytotoxic. The conditions noted are these: inflammatory serum-free RHB-A with cytokines + LPS; 5 d + 24 h CellTiter-Blue; compound 300 nM; GSK126 pretreatment: none (vehicle). (Resazurin is reduced to fluorescent resorufin, in cell work by metabolically active cells.)
`COc1cc2c(Nc3ccc(NC(=O)c4ccccc4)cc3)ncnc2cc1OCCCN1CCOCC1`: the relative viability turned out to be 0.9853 ± 0.0095.
To `NC1(c2ccc(-c3nc4ccn5c(=O)[nH]nc5c4cc3-c3ccccc3)cc2)CCC1` belongs 0.522 ± 0.067; to `C[C@@H](Oc1cc(-n2cnc3ccc(CN4CCN(C)CC4)cc32)sc1C(N)=O)c1ccccc1C(F)(F)F`, 0.363 ± 0.072; to `Cc1ccc(NC(=O)c2cccc(N(C)C)c2)cc1NC(=O)c1ccc(O)cc1`, 1.15 ± 0.042.
In the case of `COc1cccc2c1C(=O)c1c(O)c3c(c(O)c1C2=O)C[C@@](O)(C(=O)CO)C[C@@H]3O[C@H]1C[C@H](N)[C@H](O)[C@H](C)O1` [Doxorubicin hydrochloride; 4'-Epiadriamycin; Doxorubicin HCl], the relative viability was 0.463 ± 0.075.
